# Experimental data from PubChem BioAssay AID527 (NMMLSC, 2006).
# About 65 (0.3%) of roughly 24,000 compounds were called active.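 How the source made its calls: active means share of bacteria positive for the green fluorescent reporter and its mean brightness both inhibited by 50% or more; inactive means the rest, inconclusive results apart.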 Many of the other results were omitted from the sample, so actives are more common in it than they were.
# Assay: blockers of AIP-driven agr signalling in S. aureus – RNAIII-GFP reporter, flow cytometry, primary screen (AID 527);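 further: 0% = AIP-stimulated control and 100% = unstimulated bacteria without AIP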
# Details: S. aureus RN6390 RNAIII-GFP reporter, AIP-induced, flow cytometry 3 h, at 2 µM, stronger effect = higher value
# [1] = measured here: inhibition of GFP MFI
Structure (SMILES),inhibition,inhibition [1]
Cc1ccccc1NC(=O)Cc1nnc(SCC(=O)N2CCN(c3ccccc3)CC2)n1C,-0.1% (inactive),7.2%
COc1ccccc1C(=O)n1nc(-c2ccccc2)nc1N,-0.9% (inactive),-0.5%
Cc1nc2nc[nH]n2c(=O)c1NC(=O)c1cccc(OCC(C)C)c1,-5.4% (inactive),-8.1%
O=C(CN1C(=O)CSc2ncccc21)N1CCOCC1,-5.1% (inactive),-14.2%
Cc1ccccc1NC(=O)c1ccccc1,-2.3% (inactive),-11.3%
COc1ccc(S(=O)(=O)Nc2ccc(S(=O)(=O)N3CCCCC3)cc2)cc1OC,-3.8% (inactive),-10.7%
CS(=O)(=O)NCc1ccc(C(=O)NCc2ccccc2)cc1,-0.2% (inactive),-1.2%
O=C(CCS(=O)(=O)Cc1ccccc1F)NCCCN1CCCCC1,-1.8% (inactive),-2.4%
COc1ccccc1N1CCN(c2nc3ccccc3n3nnnc23)CC1,-2.2% (inactive),-4.7%
CCOC(=O)c1ccc(Nc2cc(C)nc3nc(C)nn23)cc1,-5.5% (inactive),-32.8%
CCN(CC)C(=O)CCC(=O)Nc1ccc(C(=O)OC)cc1,0.7% (inactive),0%
CN1CCN(S(=O)(=O)c2ccc3[nH]cc(C(=O)O)c(=O)c3c2)CC1,-2.2% (inactive),-22.7%
CCCn1c(C(O)c2ccc(OCC)cc2)nc2ccccc21 (stereo not drawn),-2.6% (inactive),-8.7%
COc1cc(C2C(C#N)=C(N)Oc3n[nH]c(-c4ccccn4)c32)cc(OC)c1OC (stereo not drawn),-3.4% (inactive),8.1%
COc1ccc(N2CCN(C(=O)CNC(=O)c3ccc(C(C)(C)C)cc3)CC2)cc1,-5.2% (inactive),-22.7%
Cc1c(NC(=O)C(C)OC(=O)c2cc3c4ccccc4n(C)c3s2)c(=O)n(-c2ccccc2)n1C (stereo not drawn),0.6% (inactive),3.3%
O=C(NC1=NCCS1)[C@H](Cc1ccccc1)N1C(=O)c2ccccc2C1=O,-2% (inactive),-7.9%
CCOc1ccc(NC(=O)CC2NCCNC2=O)cc1 (stereo not drawn),0.5% (inactive),16.7%
O=C(CN1CCN(C(=O)c2ccco2)CC1)Nc1ccc2c(c1)OCO2,0.1% (inactive),18.6%
CCCCN(C)C(=O)c1ccc2c(c1)N(CC)C(=O)c1ccccc1S2(=O)=O,-3% (inactive),-32.6%
Cc1nc2ccc(S(=O)(=O)NC(C(=O)N3CCCCCC3)C(C)C)cc2s1 (stereo not drawn),0.8% (inactive),-1%

Structure (SMILES),inhibition,inhibition [1]
CCOC(=O)CSc1nnc(NC(=O)c2cccc(S(=O)(=O)N3CCCCC3)c2)s1,-0.3% (inactive),13%
COc1ccc(C(=O)NCc2cn3ccccc3n2)cc1,-9.5% (inactive),-17.4%
O=C(CCOc1ccccc1)NCc1ccccc1,1.7% (inactive),8.4%
COC(=O)c1ccc2c(=O)n(CC3CCCO3)c(=S)[nH]c2c1 (stereo not drawn),-2.1% (inactive),1.7%
COCCNC(=S)c1ccc(OC)cc1,-3.4% (inactive),-6.1%
CCOc1ccc(S(=O)(=O)n2ccnc2)c2ccccc12,3.6% (inactive),12.2%
COc1ccc(S(=O)(=O)NC(CC(=O)NCc2ccccc2OC)c2ccco2)cc1 (stereo not drawn),-0.4% (inactive),-11.3%
Cc1ccc(CNC(=O)C2CCCN(S(C)(=O)=O)C2)cc1 (stereo not drawn),0.6% (inactive),10%
CC(=O)Oc1cc2c(C(=O)NCCN3CCOCC3)c(C)oc2c2ccccc12,-5.9% (inactive),-9.9%
O=S1(=O)CC(NCc2ccccc2)C(Nc2ccc(Cl)cc2)C1 (stereo not drawn),-7% (inactive),-45.9%
CCN(Cc1nc2ccccc2c(=O)[nH]1)Cc1cc(=O)oc2cc(C)c(C)cc12,4.2% (inactive),13.1%
COc1ccc(-c2c(C)nn3c(N4CCC(C(=O)N5CCCCC5)CC4)cc(C)nc23)cc1OC,-3.5% (inactive),-8.8%
CCOc1ccc(/C(O)=C2/C(=O)C(=O)N(Cc3cccnc3)C2c2ccc(N(C)C)cc2)c(C)c1 (stereo not drawn),-1.8% (inactive),-3.1%
CC(=O)c1cc2c(cc1NC(=O)CN1CCCCCC1)OCO2,-3.5% (inactive),-12.2%
CCCCC(CC)C(=O)Nc1ccc(Cl)cn1 (stereo not drawn),0.6% (inactive),18.7%
CC1CCCCN1S(=O)(=O)c1ccc(C(=O)Nc2nnc(-c3cccs3)o2)cc1 (stereo not drawn),65.9% (active),62.3%
O=C(NCCc1ccccn1)c1ccc(COc2ccccc2)o1,-0.4% (inactive),-1.9%
COc1ccc(-n2ncc3c(N4CCCc5ccccc54)ncnc32)cc1,-3.1% (inactive),-2.2%
Nc1scc(-c2ccncc2)c1Cl,0.4% (inactive),15.1%
CCCOC(=O)c1cc2ccccc2oc1=O,3.4% (inactive),8.3%
O=C(CC(NS(=O)(=O)c1ccc(Cl)cc1)c1ccco1)NC1CCCC1 (stereo not drawn),7.7% (inactive),13.1%

Structure (SMILES),inhibition,inhibition [1]
c1ccc(-c2cn3cccnc3n2)cc1,-2.7% (inactive),-34.3%
O=C(NCc1ccc2c(c1)OCO2)C1CCCN(S(=O)(=O)c2cccs2)C1 (stereo not drawn),16.2% (inactive),44.2%
CCOc1ccccc1-n1c(SCC(=O)NCc2ccco2)nnc1-c1ccncc1,-4.3% (inactive),-22.1%
COc1ccc(N2C(=O)c3cccc4cccc(c34)C2=O)nn1,-1.1% (inactive),-16.4%
CCOc1cc(C(=O)Nc2ncccn2)cc(OCC)c1OCC,-0.2% (inactive),0.7%
COc1ccccc1-c1cc(C(=O)NCCCn2ccnc2)no1,0.6% (inactive),11.9%
CCc1nnc(NC(=O)c2ccc(S(=O)(=O)NC3CCCCC3)cc2)s1,0.3% (inactive),4.5%
Cc1ccc(C)c(N2CCN(C(=O)CCCCn3c(=O)[nH]c4ccccc4c3=O)CC2)c1,71.2% (active),71.1%
COc1cc2[nH]c(=S)n(Cc3ccc(C)o3)c(=O)c2cc1OC,2% (inactive),9.8%
CC1CC(C)CN(CC(=O)Nc2ccc(S(N)(=O)=O)cc2)C1 (stereo not drawn),-0.3% (inactive),-0.4%
COc1ccc(C2CC(c3ccc(C)cc3)Nc3ncnn32)cc1 (stereo not drawn),-0.4% (inactive),12.6%
CCOC(=O)N1CCN(C(=O)c2cnc3n(c2=O)CCS3)CC1,-0.4% (inactive),7.7%
CC1CCC(NS(=O)(=O)c2ccc3c(c2)n(C)c(=O)c(=O)n3C)CC1 (stereo not drawn),-0.4% (inactive),12.3%
O=C(CSc1nc2ccccc2o1)N1CCN(c2ccc(Cl)cc2)CC1,0.5% (inactive),5.2%
O=C(Cn1nc(Cc2cccnc2)c2ccccc2c1=O)NCC1COc2ccccc2O1 (stereo not drawn),5.9% (inactive),12.1%
COc1ccc(N2CCN(CCNC(=O)CCN3C(=O)COc4ccccc43)CC2)cc1,-0.3% (inactive),5.4%
CN(C)CCCn1c(N)c(C#N)c2nc(C#N)c(C#N)nc21,-1% (inactive),1.8%
Cc1nnc(SCCCn2c(N3CCCCC3)nc3c2c(=O)[nH]c(=O)n3C)s1,2.3% (inactive),8.9%
CSC1=NCCN1C(=O)c1ccc(S(=O)(=O)N2CCOCC2)cc1,-5.9% (inactive),-16.9%
Cc1cc(=O)n2nc(N3CCCC3C(=O)NCCCN3CC(C)CC(C)C3)sc2n1 (stereo not drawn),2.5% (inactive),17.6%
COc1cccc(C(CC(=O)NCCN2CCOCC2)NS(=O)(=O)c2ccc(C)cc2)c1OC (stereo not drawn),-5% (inactive),-11.5%

Structure (SMILES),inhibition,inhibition [1]
Cc1cccc(N2CCN(Cc3c(C)n(C)n(-c4ccccc4)c3=O)CC2)c1C,-0.1% (inactive),-1.8%
CCOc1ccc(NCCC(=O)c2ccc3c(c2)OCO3)cc1,-0.1% (inactive),10.4%
COc1cc2cc(CN(CCN3CCCC3)C(=O)Nc3ccccc3Cl)c(=O)[nH]c2cc1OC,-3.5% (inactive),-20.1%
CCOc1ccc(OCC)c(NC(=O)C2CCN(S(=O)(=O)c3c(C)noc3C)CC2)c1,-1.2% (inactive),-15.6%
Cc1ccc(C)c(N2CCN(C(=O)CCc3nc4ccccc4[nH]3)CC2)c1,5.3% (inactive),36.1%
CCOC(=O)CSC1=C(C#N)C(c2sccc2C)CC(=O)N1 (stereo not drawn),-0.9% (inactive),-28.9%
COc1cccc(-c2nnc(NC(=O)c3ccc(S(=O)(=O)N(CC(C)C)CC(C)C)cc3)o2)c1,14.3% (inactive),15.6%
Cc1cccc(N2CCN(C(=O)C3CCN(S(=O)(=O)c4cnc[nH]4)CC3)CC2)c1C,-9.8% (inactive),-17%
Cn1c(C(=O)NCCN2CCc3ccccc3C2)cc2c(=O)[nH]c3ccccc3c21,-1.3% (inactive),-0.4%
CCC(=O)c1ccc(OCC(O)CN2C(=O)NC(C)(C)C2=O)cc1 (stereo not drawn),-0.8% (inactive),-2.7%
COC(=O)c1ccc(NC(=O)CSc2nnc(Cc3cccn3C)n2-c2ccc(F)cc2)cc1,0.7% (inactive),2.8%
Cc1ccc(S(=O)(=O)NCC(=O)N(CC(=O)NC2CCCCC2)Cc2ccco2)cc1,1% (inactive),1.8%
COc1cc(C(O)c2nc3ccccc3n2C)cc(OC)c1OC (stereo not drawn),-4% (inactive),-99.6%
Clc1ccc(Cc2nn3c(-c4ccncc4)nnc3s2)cc1,0.3% (inactive),5.4%
CNC(=O)NCCN1CCCC1=O,7.2% (inactive),22.5%
CCS(=O)(=O)N1CCCC(C(=O)NCCCN(C)Cc2ccccc2)C1 (stereo not drawn),-4.7% (inactive),-9.5%
CCC(=O)N1CCN=C1SCc1ccc(F)cc1,1.7% (inactive),7.4%
O=C(O)C1C2C=CC(C2)C1C(=O)N1CCN(CCO)CC1 (stereo not drawn),-0.3% (inactive),-23.2%
CC(=O)c1cccc(S(=O)(=O)N2CCC(n3nnc4cc(F)ccc43)CC2)c1,-1.4% (inactive),-26.3%
CCOc1ccc(-c2nnn(CC(=O)N3CCN(c4ccc(F)cc4)CC3)n2)cc1OCC,0.7% (inactive),1.3%
CN(C)/C=C1\C=C(c2ccccc2)OC1=O,0.4% (inactive),1.9%
